Results filed as inconclusive are left out. Where a structure was tested more than once in an assay, its records may differ in their call. The source made the active and inactive calls. How the source made its calls, unless noted: active means hit-call score of the fitted dose curve at least 0.9, where 1 is the maximum; inconclusive means response in the unintended direction; inactive means score below 0.9.
Legend:
[1] = molecular target: Cellular tumor antigen p53 (Homo sapiens) (UniProt P04637); test: TOX21_p53_BLA_p3_ratio: Tox21 HCT-116 p53 Agonism Beta-lactamase Assay, Ratio, Phase 3 (AID 2283596)
How it was run: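 Cells were seeded at 4000/well, rested 5 h at 37C, then dosed with DMSO compound solutions (217-fold dilution) for 16 h. CCF4-AM substrate was loaded for 2 h at room temperature, and the 460/530 nm emission ratio was fitted for gain of signal versus DMSO.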

[2] = TOX21_p53_BLA_p4_viability: Viability Assessment in the Tox21 HCT-116 p53 Agonism Beta-lactamase Assay, Phase 4 (AID 2283597);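 further: hits lower the luminescence signal meaning cytotoxicity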
How it was run: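 ATP content by CellTiter-Glo luminescence, 30 min RT, read after the beta-lactamase ratio step. Cells: HCT116, 4000/well, compound added after 5 h, exposure 16 h at 37C. Signal loss = reduced viability.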

[3] = TOX21_p53_BLA_p5_viability: Viability Assessment in the Tox21 HCT-116 p53 Agonism Beta-lactamase Assay, Phase 5 (AID 2283600)
How it was run: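 ATP luminescence (CellTiter-Glo, 30 min, RT) served as the viability read-out, with loss of signal indicating cytotoxicity. Compounds in DMSO were pinned at a 217-fold dilution onto 4000 cells/well and incubated 16 h, 37C.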

[4] = molecular target: Cellular tumor antigen p53 (Homo sapiens) (UniProt P04637); test: TOX21_p53_BLA_p4_ratio: Tox21 HCT-116 p53 Agonism Beta-lactamase Assay, Ratio, Phase 4 (AID 2283601)
How it was run: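 Signal is the blue/green (460nm/530nm) ratio of cleaved versus uncleaved CCF4-AM substrate, read after 2 h substrate loading. Cells were HCT116 carrying the p53-responsive beta-lactamase reporter, dosed 16 h at 37C, 5% CO2; CellTiter-Glo measured in parallel.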

[5] = Tanguay_ZF_120hpf_MORT_legacy: (Legacy) Oregon State University Tanguay Lab 120 Hour Post-fertilization zebrafish Assay for Mortality (AID 2283633);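 on AC50: fitted as increase in binary mortality versus DMSO negative control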
How it was run: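 Brightfield scoring of embryo death (binary) at 24 and 120 hpf; static exposure 6–120 hpf, 28C, sealed and foil-covered. Pronase-dechorionated 5D wild-type larvae, single embryo per well. DMSO 0.64% v/v; trimethyltin chloride 5uM positive control.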

[6] = Tanguay_ZF_120hpf_YSE_legacy: (Legacy) Oregon State University Tanguay Lab 120 Hour Post-fertilization zebrafish Assay for Yolk Sac Edema (AID 2283634);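 on AC50: actives raise the incidence of yolk sac edema above the DMSO baseline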
How it was run: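 Binary brightfield scoring of yolk sac edema at 120 hpf; DMSO baseline, gain-of-signal fitting. Dechorionated 5D larvae, one per well, static exposure 6–120 hpf, 28C, 0.64% DMSO. Dead embryos not scored.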

[7] = Tanguay_ZF_120hpf_EYE_legacy: (Legacy) Oregon State University Tanguay Lab 120 Hour Post-fertilization zebrafish Assay for Eye Malformation (AID 2283636);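 further: binary presence or absence of eye malformation scored by brightfield in 120 hpf larvae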
How it was run: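 Binary brightfield scoring of eye defects at 120 hpf after static exposure from 6 hpf of single pronase-dechorionated wild-type embryos (28C, 0.64% DMSO). Non-mortality endpoints omitted where embryos died; fit vs DMSO.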

[8] = Tanguay_ZF_120hpf_JAW_legacy: (Legacy) Oregon State University Tanguay Lab 120 Hour Post-fertilization zebrafish Assay for Jaw Malformation (AID 2283638);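 on AC50: active means more embryos with jaw malformation than DMSO controls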
How it was run: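 Binary jaw-malformation calls at 120 hpf by brightfield imaging; DMSO (0.64% v/v) = baseline. Embryos: 5D wild-type, pronase-dechorionated, one per well from 6 hpf, static exposure, 28C, sealed, dark.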

[9] = Tanguay_ZF_120hpf_OTIC_legacy: (Legacy) Oregon State University Tanguay Lab 120 Hour Post-fertilization zebrafish Assay for Otic Vesicle Malformation (AID 2283639)
How it was run: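 Binary scoring of otic vesicle defects at 120 hpf in zebrafish (Tropical 5D) held under static exposure at 28C, sealed and shaded, with final DMSO 0.64%. Embryos dying by 24 or 120 hpf excluded; fitted positively against DMSO.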

[10] = Tanguay_ZF_120hpf_PE_legacy: (Legacy) Oregon State University Tanguay Lab 120 Hour Post-fertilization zebrafish Assay for Pericardial Edema (AID 2283640);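 on AC50: potency for increased incidence of pericardial edema versus DMSO baseline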
How it was run: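 Static waterborne exposure, 5D wild-type embryos, 28C, to 120 hpf; final DMSO 0.64% (vol/vol). Binary PE call at 120 hpf by brightfield; fitted upward vs DMSO baseline. 5uM trimethyltin chloride as positive control.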

[11] = Tanguay_ZF_120hpf_BRAI_legacy: (Legacy) Oregon State University Tanguay Lab 120 Hour Post-fertilization zebrafish Assay for Brain Malformation (AID 2283641)
How it was run: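 Read-out: binary brain morphology call at 120 hpf (brightfield), fitted in gain-of-signal direction vs DMSO. Wild-type Tropical 5D embryos, static exposure, 28C, 0.64% DMSO final; 5uM trimethyltin chloride as positive control.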

[12] = Tanguay_ZF_120hpf_SOMI_legacy: (Legacy) Oregon State University Tanguay Lab 120 Hour Post-fertilization zebrafish Assay for Somite Malformation (AID 2283647)
How it was run: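 Binary brightfield scoring of somite defects at 120 hpf in 5D wild-type larvae; one dechorionated embryo per well, static exposure from 6 hpf, 28C, sealed and dark. Final DMSO 0.64%; trimethyltin chloride 5uM positive control.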

[13] = Tanguay_ZF_120hpf_CFIN_legacy: (Legacy) Oregon State University Tanguay Lab 120 Hour Post-fertilization zebrafish Assay for Caudal Fin Malformation (AID 2283649)
How it was run: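 Dechorionated 5D wild-type zebrafish, static exposure 6–120 hpf, 28C, sealed and dark, 0.64% v/v DMSO final. Binary fin-malformation call at 120 hpf, brightfield; gain of signal vs DMSO baseline.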

[14] = Tanguay_ZF_120hpf_PIG_legacy: (Legacy) Oregon State University Tanguay Lab 120 Hour Post-fertilization zebrafish Assay for Pigmentation Malformation (AID 2283650)
How it was run: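 Pigment malformation recorded as a binary call at 120 hpf in zebrafish (Tropical 5D) exposed singly from 6 hpf after pronase dechorionation. Static, sealed, 28C exposure, 0.64% DMSO; mortality excludes scoring; positive-direction fit against DMSO.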

[15] = Tanguay_ZF_120hpf_CIRC_legacy: (Legacy) Oregon State University Tanguay Lab 120 Hour Post-fertilization zebrafish Assay for Circulatory Malformation (AID 2283651)
How it was run: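 Binary circulatory malformation call at 120 hpf by brightfield imaging of zebrafish larvae; chorion removed at 4 hpf, static exposure from 6 hpf in sealed dark plates at 28C, final DMSO 0.64%; non-mortality endpoints skipped if embryo died.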

[16] = Tanguay_ZF_120hpf_SNOU_legacy: (Legacy) Oregon State University Tanguay Lab 120 Hour Post-fertilization zebrafish Assay for Snout Malformation (AID 2283637)
How it was run: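 Binary snout-malformation call at 120 hpf in wild-type 5D embryos, chorion removed by pronase, under static exposure from 6 hpf at 28C (0.64% DMSO). Embryos dying by 24 or 120 hpf excluded.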

[17] = Tanguay_ZF_120hpf_PFIN_legacy: (Legacy) Oregon State University Tanguay Lab 120 Hour Post-fertilization zebrafish Assay for Pectoral Fin Malformation (AID 2283648);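 further: each larva judged yes or no for fin defect by brightfield with dead larvae skipped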
How it was run: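 Pectoral fin malformation was recorded as a binary endpoint at 120 hpf in wild-type Tropical 5D larvae, which had been dechorionated and exposed statically from 6 hpf at 28C in 0.64% DMSO. Dead embryos were excluded.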

[18] = Tanguay_ZF_120hpf_AXIS_legacy: (Legacy) Oregon State University Tanguay Lab 120 Hour Post-fertilization zebrafish Assay for Body Axis Malformation (AID 2283635);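 further: potency for an increased fraction of larvae scored with body axis malformation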
How it was run: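 Embryos: 5D wild-type, pronase-dechorionated 4 hpf; static exposure 6–120 hpf, 28C, sealed, dark, 1 embryo/well, 0.64% DMSO. 120 hpf axis malformation scored present/absent; dead embryos excluded. Analysed as gain of signal vs DMSO.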

[19] = read-out: kallikrein-3 (KLK3), KLK3 (gene 354); test: LTEA_HepaRG_KLK3: Life Technologies and Expression Analysis (LTEA) Assay for kallikrein-3 (KLK3) using HepaRG (AID 2283652; active means hit-call score of the fitted dose curve at least 0.9, where 1 is the maximum; inactive means score below 0.9); settings: mRNA level, 48 h; actives raise or lower the signal
How it was run: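 KLK3 transcript levels were measured by TaqMan qRT-PCR with normalisation to three housekeeping genes. HepaRG cultures received chemicals for 48 h at up to 100 uM (half-log, 8 points, 0.5% DMSO vehicle), fitted in both directions against DMSO.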

[20] = molecular target: Cellular tumor antigen p53 (Homo sapiens) (UniProt P04637); test: TOX21_p53_BLA_p5_ratio: Tox21 HCT-116 p53 Agonism Beta-lactamase Assay, Ratio, Phase 5 (AID 2283599)
How it was run: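 Beta-lactamase reporter ratio (blue 460 nm over green 530 nm, 405 nm excitation) after 2 h CCF4-AM loading, in HCT-116 cells exposed 16 h at 37 C to compounds pinned at 217-fold dilution. Increases relative to DMSO baseline scored.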

Measured: AC50

Chain of Cellular tumor antigen p53 (Homo sapiens) (P04637 whole entry, looked up): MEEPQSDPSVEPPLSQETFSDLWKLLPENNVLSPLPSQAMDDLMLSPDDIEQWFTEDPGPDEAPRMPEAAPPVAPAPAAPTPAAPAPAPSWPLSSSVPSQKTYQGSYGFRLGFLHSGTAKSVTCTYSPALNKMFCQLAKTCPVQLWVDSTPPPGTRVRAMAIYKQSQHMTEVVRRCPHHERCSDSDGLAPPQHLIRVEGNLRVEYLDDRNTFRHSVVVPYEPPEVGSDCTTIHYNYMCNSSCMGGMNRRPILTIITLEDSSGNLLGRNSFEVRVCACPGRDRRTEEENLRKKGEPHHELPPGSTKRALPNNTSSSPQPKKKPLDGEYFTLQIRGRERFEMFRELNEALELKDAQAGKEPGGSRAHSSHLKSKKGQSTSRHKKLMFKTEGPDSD

Fc1ccc(Oc2ccnc3cc(Cl)cc(Cl)c23)cc1
active: [1] 89.1 µM | [4] 81.6 µM
not listed: [16] | [17] | [18] | [19] | [20]
inactive: all other assays above

CCON=C(CC)C1=C(O)CC(c2c(C)cc(C)cc2C)CC1=O (stereo not given)
not listed: [15] | [18] | [19] | [20]
inactive: all other assays above

CCOC(=O)CC(SP(=S)(OC)OC)C(=O)OCC (stereo not given)
active: [6] 37.4 µM | [18] 34.6 µM | [7] 38.7 µM | [8] 33.7 µM | [10] 37 µM | [12] 32 µM | [13] 36.2 µM
not listed: [14] | [16] | [17] | [19] | [20]
inactive: all other assays above

CCNc1nc(Cl)nc(NCC)n1
not listed: [14] | [16] | [17] | [18] | [19] | [20]
inactive: all other assays above

COC(=O)c1ccccc1C(=O)OC
not listed: [16] | [17] | [18] | [19] | [20]
inactive: all other assays above

C=CCC1=C(C)C(OC(=O)C2C(C=C(C)C)C2(C)C)CC1=O (stereo not given)
not listed: [16] | [17] | [18] | [19] | [20]
inactive: all other assays above

CC(C)Oc1cc(-n2nc(C(C)(C)C)oc2=O)c(Cl)cc1Cl
active: [2] 27.7 µM | [3] 28.5 µM
inactive: [1] | [2] | [4] | [5] | [6] | [7] | [11] | [13] | [15]

OC(c1ccc(Cl)cc1)(c1cncnc1)c1ccccc1Cl (stereo not given)
active: [4] 63 µM
not listed: [15] | [16] | [17] | [18] | [20]
inactive: all other assays above

COC(=O)N(OC)c1ccccc1COc1ccn(-c2ccc(Cl)cc2)n1
active: [1] 1.51 µM | [4] 1.67 µM | [5] 0.367 µM
not listed: [16] | [17] | [18] | [19] | [20]
inactive: all other assays above

CC(C)C1(C)N=C(c2nc3ccccc3cc2C(=O)O)NC1=O (stereo not given)
not listed: [3] | [5] | [13] | [16] | [17] | [18] | [19]
inactive: all other assays above

Cc1ccc(-c2c(Cl)nc(C#N)n2S(=O)(=O)N(C)C)cc1
active: [1] 12.1 µM | [2] 71.9 µM | [4] 17.3 µM | [5] 1.55 µM
not listed: [16] | [18] | [19] | [20]
inactive: all other assays above

CCCCC(CC)COC(=O)c1ccccc1C(=O)OCC(CC)CCCC (stereo not given)
not listed: [10] | [16] | [18] | [19] | [20]
inactive: all other assays above
